G9a inh: blocks human histone lysine methyltransferase G9a | Q96KQ7 | G9a H3K9 monomethylation, AlphaScreen, 2 h | Potency, µM (top dose mostly 102 µM), hits mostly inhibitors | 350,000 compounds, 8.8% hits; further: nearly all actives have a fitted effect of over 75% in size
Target sequence (Q96KQ7 913-1193 limits assumed): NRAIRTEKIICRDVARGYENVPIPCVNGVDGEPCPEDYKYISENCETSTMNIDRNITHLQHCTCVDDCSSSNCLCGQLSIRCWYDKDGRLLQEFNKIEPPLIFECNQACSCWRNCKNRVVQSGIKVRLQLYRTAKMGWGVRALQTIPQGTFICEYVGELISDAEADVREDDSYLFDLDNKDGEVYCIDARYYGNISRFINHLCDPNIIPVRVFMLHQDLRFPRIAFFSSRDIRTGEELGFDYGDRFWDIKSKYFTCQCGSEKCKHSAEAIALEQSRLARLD
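G9a (20 nM) preincubated 15 min RT with compounds, then 500 nM biotinylated H3K9 peptide and 20 uM SAM added; 2 h RT reaction. Monomethyl-H3K9 product detected by AlphaScreen with anti-H3K9me1 antibody, streptavidin donor and anti-rabbit IgG acceptor beads.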
HP1b binding inh: inhibitors of HP1-beta chromodomain binding to methylated histone tails | P83916 | AlphaScreen HP1-beta / biotin-H3K9me3 peptide binding | Potency, µM (titrated, usually from 114 µM), usual class: inhibitors | 390,000 compounds, 0.56% hits | AID 540317; further: nearly all actives have a fitted effect of over 70% in size
Target sequence (P83916 whole entry, looked up): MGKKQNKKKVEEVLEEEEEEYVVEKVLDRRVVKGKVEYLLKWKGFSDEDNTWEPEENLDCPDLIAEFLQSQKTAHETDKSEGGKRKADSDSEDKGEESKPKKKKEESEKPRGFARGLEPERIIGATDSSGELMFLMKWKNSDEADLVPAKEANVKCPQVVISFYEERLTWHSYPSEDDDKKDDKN
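HP1-beta protein (50 nM final) preincubated 30 min at room temperature with biotinylated H3(1-18)K9me3 peptide (50 nM) in PBS pH 7.4, 0.01% Tween-20, then compound added for 30 min. AlphaScreen streptavidin donor/nickel chelate acceptor beads (10 ug/mL final), 30 min dark, luminescence read.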
L3MBTL1 block: L3MBTL1 (human) inhibition. AlphaScreen L3MBTL1–H3K9me1 peptide binding. Potency, µM (top dose mostly 57.1 µM), actives largely listed as inhibitors. 230,000 compounds, 0.66% hits; further: nearly all actives have a fitted effect of over 60% in size
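Displacement of a biotinylated histone H3(1-15) peptide monomethylated at Lys9 (75 nM) from L3MBTL1 (50 nM) was measured by AlphaScreen after a 30 min room-temperature compound incubation; cefsulodin titration served as intraplate control.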
BAZ2B inh: BAZ2B (human) inhibition; AlphaScreen BAZ2B-H3K14Ac peptide displacement; Q9UIF8; Potency, µM (highest dose often 114 µM), actives largely listed as inhibitors; 360,000 compounds, 4.4% hits; further: nearly all actives have a fitted effect of over 60% in size
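In this displacement format the biotinylated H3(5-23) peptide acetylated at Lys14 serves as ligand at 50 nM, with BAZ2B at 50 nM in PBS pH 7.4 containing 0.01% Tween-20. Donor and acceptor beads are 10 ug/mL final.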
JMJD2A Tudor inh: inhibitors of human JMJD2A Tudor domain | AlphaScreen JMJD2A-Tudor / H3K4me3 peptide binding | AID 504339 | 390,000 compounds, 4.4% hits | Potency, µM (doses to about 114 µM), hits mostly inhibitors; further: nearly all actives have a fitted effect of over 50% in size
PI5P4Ka inh: inhibitors of human PI5P4K alpha. P48426. max response, %. PI5P4Kalpha enzyme, ADP-Glo luminescence, 60 min; hits give low values. 330,000 compounds, 1.2% hits. AID 652105; active means max response of -50% or lower; inconclusive means between -30% and -50%; inactive means -30% or higher; further: value at the top dose of about 77 µM
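Human PI5P4Kalpha with substrate in 0.038 M HEPES pH 7.4, 0.28 mM EGTA, 0.1% CHAPS, 5% DMSO; reaction started with 5 microM ATP (final), 60 min at room temperature. ADP formed read by ADP-Glo luminescence.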
Numbers stand for hits; n = inactive; u = inconclusive; x = no result given; [ ] = remark or other dose. Sampled rows, rich in hits. Any-hit rate of the full collection: about 11%. Unless noted, the call rests on the fitted dose curve; in most records, active means well fitted inhibition curve with a large enough effect; inconclusive means small, poorly fitted or top-dose-only effect; inactive means no such curve, though single readings can be large or run the other way.

SMILES | G9a inh | HP1b binding inh | L3MBTL1 block | BAZ2B inh | JMJD2A Tudor inh | PI5P4Ka inh
Oc1c(C=Nc2ccccc2Cl)[nH]c2ccccc12 | 8.9µM | n | n | n | u | n
CCN(CC)CCN(C(=O)c1ccc(C(=O)c2ccccc2)cc1)c1nc2c(OC)cccc2s1 | u | n | x | n | u | n
COc1ccc(NC(=O)c2cc3n(n2)C(C(F)(F)F)CC(c2ccc4c(c2)OCO4)N3)cc1OC (stereo unspecified) | 28µM | n | n | u | u | x
Cc1sc(NC(=O)c2ccco2)c(C(=O)c2ccc(Cl)cc2)c1C | 22.4µM | u | n | u | u | n
Cc1cccc(NC(=O)c2ccc(NCC3CCCO3)c([N+](=O)[O-])c2)n1 (stereo unspecified) | n | n | n | u | n | n
CN(C)CCNC(=O)c1cccc(-c2cnc3c(NC=O)cc(-c4ccccc4F)cn23)c1 | x | x | x | x | x | n
Cc1cccc(C2c3[nH]c4ccccc4c3CCN2Cc2cccn2-c2ncccn2)c1 (stereo unspecified) | x | u | n | 32µM | 50µM | n
Cc1ccc(Cl)c(OCCN2CCCC(C)C2)c1 (stereo unspecified) | 13µM | u | n | u | 18µM | n
CN(C(=O)CSc1nc(-c2ccc(C(C)(C)C)cc2)c(C#N)c(=O)[nH]1)C1CCCCC1 | 45µM | n | x | n | n | u
CCOC(=O)C1CCN(c2nc(N)c3c(N)nc(SCC(=O)O)cc3c2C#N)CC1 | 8.9µM | 18µM | 25µM | 40µM | n[11.4 µM] | -88
Cc1ccc(Cl)cc1N1CCN(C(=O)c2cnn(C)c2C2CCN(C(=O)OC(C)(C)C)CC2)CC1 | n | n | x | n | n | x
COc1ccc(-c2nc(-c3ccc4c(c3)OCO4)[nH]c2-c2ccc(OC)cc2)cc1 | n | u | u | 18µM | 13µM | n
O=S(=O)(c1cccs1)N1CCN(C/C=C/c2ccccc2)CC1 | n[12.7 µM] | n | n | n | n | n
Cc1ccc(S(=O)(=O)N2CCN(CC(=O)NCC3(N4CCOCC4)CCCCC3)CC2)cc1 | 45µM | n | n | n | n | n
O=C(Nc1ccccn1)C12CC3CC(C1)CC(C(=O)Nc1ccccn1)(C3)C2 | n | n | n | u | n | n
O=C(Cn1nnc(-c2ccccc2)n1)N/N=C/c1cc([N+](=O)[O-])ccc1O | n | n | u | u | u | n
COc1ccc(NC(=S)NC(=O)/C=C/c2ccco2)c(OC)c1 | n[0.501 µM] | n | n[2.29 µM] | n | u | n
Cc1c2c(nc3ccccc13)OCC2 | 79.4µM | n | n | n | n | n
CCc1ccc(CNC(=O)c2cnc(N3CCCCC3)c3ccccc23)cc1 | n | n | x | n | n | x
c1ccc(-c2nnc(SCc3nc4ccccc4[nH]3)n2Cc2ccco2)cc1 | x | n | n | n | 32µM | x
COCCn1c(=O)c(CCc2ccccc2)nc2cnc(N(C)C)nc21 | n[0.501 µM] | x | x | x | x | x
CSc1ncc(Cl)c(C(=O)N(C)c2ccccc2)n1 | n | n | x | n | n | x
Cc1ccc(Nc2nc(CSc3nnc(-c4ccccc4C)n3C)cs2)cc1 | 31.6µM | n | n | u | 79.4µM | n
O=S(=O)(c1cccc(-c2cn3cccnc3n2)c1)N1CCOCC1 | 35µM | n | n | n | n | x
O=C(CSCc1cnn(-c2ccccc2)c1-n1cccc1)N1CCN(Cc2ccccc2)CC1 | 40µM | n | x | u | u | n
SMILES | G9a inh | HP1b binding inh | L3MBTL1 block | BAZ2B inh | JMJD2A Tudor inh | PI5P4Ka inh
CCC1CCc2sc(C(=O)N(C)CC(=O)Nc3ccc(N4CCOCC4)cc3)cc2C1 (stereo unspecified) | 45µM | n | n | n | n | n
CC(=O)N1CCC2(CC1)NC(=O)N(c1ccccc1)N2 | u | n | x | n | n | n
COc1ccc2[nH]c(C(=O)N3CCC(CO)(Cc4cccc(C(F)(F)F)c4)CC3)c(C)c2c1 | 79µM | n | n | n | n | n
CCN1C(=O)[C@H]2[C@@H](c3ccc(C(F)(F)F)cc3)N[C@]3(CCCN(CC4CCCCC4)C3=O)[C@H]2C1=O | x | x | x | x | x | n
CCCCN(C(=O)CSc1nc(CCC)cc(=O)[nH]1)c1c(N)n(Cc2ccccc2)c(=O)[nH]c1=O | x | n | n | x | n | n
O=C(c1ccco1)N1CCC2(CCN(Cc3ccncc3)CC2)CC1 | n[12.7 µM] | x | x | x | x | x

Assay outcomes as filed in PubChem.
